Source: PubChem BioAssay (EPA / NIEHS)
Results filed as inconclusive are left out. Calls of active or inactive are those of the source. The calls were made as follows, unless noted: active = hit-call score of the fitted dose curve at least 0.9, where 1 is the maximum; inactive = score below 0.9.

Assays:
[1] = target: Paired box protein Pax-6 (Homo sapiens) (UniProt P26367); experiment: ATG_Pax6_CIS: Attagene CIS-FACTORIAL HepG2 Assay for human Paired Box 6 (PAX6) (AID 2282956); conditions: HepG2 CIS-FACTORIAL PAX6 reporter transcription, RNA readout; actives raise or lower the signal
Procedure, shortened: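 Transient MRTU transfection of HepG2 → compound exposure 24 h → TriZol RNA, oligo(dT) RT → PCR, 6-FAM primer extension, HpaI cut → capillary electrophoresis; activity fitted both directions against DMSO.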

[2] = ATG_RORE_CIS: Attagene CIS-FACTORIAL HepG2 Assay for human RAR-related Orphan Receptor Element (RORE) (AID 2282959); conditions: HepG2 Attagene cis-factorial RORE reporter, mRNA; actives raise or lower the signal
Procedure, shortened: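 Transiently transfected HepG2 reporter cells were treated 24 h. Reporter transcripts were detected by RT-PCR and capillary electrophoresis, with bidirectional fitting against DMSO.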

[3] = ATG_Sox_CIS: Attagene CIS-FACTORIAL HepG2 Assay for human SRY-box transcription factor (SOX) (AID 2282960); conditions: HepG2 Attagene cis-factorial SOX reporter, mRNA; actives raise or lower the signal
Procedure, shortened: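 Gain- or loss-of-signal endpoint, fitted bidirectionally with DMSO as negative control. Based on reporter mRNA from transfected HepG2 cells harvested 24 h post-treatment and quantified via RT-PCR and capillary electrophoresis.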

[4] = target: Transcription factor Sp1 (Homo sapiens) (UniProt P08047); experiment: ATG_Sp1_CIS: Attagene CIS-FACTORIAL HepG2 Assay for human Specificity Protein 1 (Sp1) (AID 2282961); conditions: HepG2 Sp1 cis-reporter transcription, actives raise or lower the signal
Procedure, shortened: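 Endpoint reflects endogenous Sp1 transcriptional activity, not an exogenous fusion protein: HepG2 cells with transfected cis-regulated reporters, 24 h dosing, RT-PCR/capillary electrophoresis mRNA read-out, DMSO-normalised bidirectional fit.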

[5] = target: Signal transducer and activator of transcription 3 (Homo sapiens) (UniProt P40763); experiment: ATG_STAT3_CIS: Attagene CIS-FACTORIAL HepG2 Assay for human Signal Transducer and Activator of Transcription 3 (STAT3) (AID 2282963); conditions: HepG2, Attagene cis-factorial STAT3 reporter transcription; actives raise or lower the signal
Procedure, shortened: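 Values derive from bidirectional fits relative to DMSO of reporter mRNA levels, measured by RT-PCR with capillary electrophoresis, in HepG2 cells carrying transiently transfected cis-regulated reporter units and exposed 24 h.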

[6] = ATG_TA_CIS: Attagene CIS-FACTORIAL HepG2 Assay for human TA Basal Promoter (AID 2282964); conditions: HepG2 Attagene CIS-factorial TA basal promoter reporter; actives raise or lower the signal
Procedure, shortened: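 HepG2 cells transiently transfected with multiplexed cis-promoter reporter units, dosed 24 h. Reporter mRNA measured by RT-PCR, 6-FAM labelling, HpaI digestion and capillary electrophoresis; bidirectional fit versus DMSO baseline, serving as background control.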

[7] = ATG_TCF_b_cat_CIS: Attagene CIS-FACTORIAL HepG2 Assay for human T-Cell-Factor with beta-catenin (TCF/b-cat) (AID 2282965); conditions: HepG2 TCF/beta-catenin cis-reporter transcription, actives raise or lower the signal
Procedure, shortened: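 HepG2, transient MRTU transfection, cis-element-driven reporters (endogenous TFs). 24 h compound exposure. Readout: reporter mRNA by RT-PCR + 6-FAM primer extension, HpaI digest, capillary electrophoresis. Gain/loss fit vs DMSO baseline.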

[8] = ATG_TAL_CIS: Attagene CIS-FACTORIAL HepG2 Assay for human TAL Basal Promoter (AID 2282966); conditions: HepG2 Attagene cis-factorial TAL promoter reporter; actives raise or lower the signal;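 also: background control endpoint measuring basal TAL promoter reporter mRNA not a specific factor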
Procedure, shortened: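 HepG2 cells were transiently transfected with promoter-driven multiplexed reporter units and dosed for 24 h. Reporter mRNA was measured by RT-PCR with capillary electrophoresis fluorescence; bidirectional fits used DMSO as baseline, serving as a background control.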

[9] = ATG_TGFb_CIS: Attagene CIS-FACTORIAL HepG2 Assay for human Transforming Growth Factor (TGF) (AID 2282967); conditions: HepG2 Attagene CIS TGFb reporter, mRNA transcription; actives raise or lower the signal
Procedure, shortened: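 HepG2 cells transiently transfected with cis-promoter-driven multiplexed reporter units; 24 h compound exposure. Reporter mRNA measured by RT-PCR, 6-FAM labeling, HpaI digestion and capillary electrophoresis; bidirectional fit versus DMSO baseline.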

[10] = ATG_VDRE_CIS: Attagene CIS-FACTORIAL HepG2 Assay for human Vitamin D Receptor Element (VDRE) (AID 2282968); conditions: HepG2 VDRE cis-reporter transcription, actives raise or lower the signal
Procedure, shortened: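 Cell-based multiplexed reporter format in human liver HepG2 cells, 24 h post-dose. Fluorescence from capillary electrophoresis of reporter cDNA gives the signal, with DMSO as negative control and baseline.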

[11] = target: Estrogen receptor (Homo sapiens) (UniProt P03372); experiment: ATG_ERa_TRANS: Attagene TRANS-FACTORIAL HepG2 Assay for human Estrogen Receptor alpha (ERa) (AID 2282970; active = hit-call score of the fitted dose curve at least 0.9, where 1 is the maximum); conditions: HepG2 Attagene TRANS ERa GAL4 reporter, mRNA
Procedure, shortened: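 HepG2 cells transiently transfected with multiplexed GAL4-UAS reporter units; ERa activity read via exogenous chimeric NR-Gal4 protein. After 24 hour compound exposure, reporter mRNA measured by RT-PCR with 6-FAM labelling and capillary electrophoresis; gain-of-signal fitted relative to DMSO.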

[12] = target: X-box-binding protein 1 (Homo sapiens) (UniProt P17861); experiment: ATG_Xbp1_CIS: Attagene CIS-FACTORIAL HepG2 Assay for human X-box Binding Protein 1 (XBP1) (AID 2282972); conditions: HepG2 XBP1 cis-element reporter, Attagene multiplex; actives raise or lower the signal
Procedure, shortened: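 HepG2, transient MRTU transfection (cis-promoter driven), 24 h compound exposure. Total RNA → oligo(dT) RT → PCR → 6-FAM labeling → HpaI cut → CE. Bidirectional fit vs DMSO.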

[13] = ATG_M_19_TRANS: Attagene TRANS-FACTORIAL HepG2 Assay for M19 Transcription Factor (Internal Marker) (AID 2282974; active = hit-call score of the fitted dose curve at least 0.9, where 1 is the maximum); conditions: HepG2 Attagene TRANS-FACTORIAL M19 internal marker reporter
Procedure, shortened: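 Using RT-PCR and capillary electrophoresis, reporter mRNA from transiently transfected human HepG2 cells was quantified following 24 h exposure; activity was fitted in the positive direction against DMSO.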

[14] = ATG_GAL4_TRANS: Attagene TRANS-FACTORIAL HepG2 Assay for GAL4 (Internal Marker) (AID 2282976; active = hit-call score of the fitted dose curve at least 0.9, where 1 is the maximum); conditions: HepG2 Attagene TRANS GAL4 internal marker reporter
Procedure, shortened: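 HepG2 cells transiently transfected with multiplexed GAL4-UAS reporter constructs were dosed for 24 h. Reporter mRNA was measured by RT-PCR, 6-FAM primer extension, HpaI digestion and capillary electrophoresis, and gain of signal was fitted relative to DMSO.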

Measured: outcome

Chain of Signal transducer and activator of transcription 3 (Homo sapiens) (P40763 whole entry, looked up): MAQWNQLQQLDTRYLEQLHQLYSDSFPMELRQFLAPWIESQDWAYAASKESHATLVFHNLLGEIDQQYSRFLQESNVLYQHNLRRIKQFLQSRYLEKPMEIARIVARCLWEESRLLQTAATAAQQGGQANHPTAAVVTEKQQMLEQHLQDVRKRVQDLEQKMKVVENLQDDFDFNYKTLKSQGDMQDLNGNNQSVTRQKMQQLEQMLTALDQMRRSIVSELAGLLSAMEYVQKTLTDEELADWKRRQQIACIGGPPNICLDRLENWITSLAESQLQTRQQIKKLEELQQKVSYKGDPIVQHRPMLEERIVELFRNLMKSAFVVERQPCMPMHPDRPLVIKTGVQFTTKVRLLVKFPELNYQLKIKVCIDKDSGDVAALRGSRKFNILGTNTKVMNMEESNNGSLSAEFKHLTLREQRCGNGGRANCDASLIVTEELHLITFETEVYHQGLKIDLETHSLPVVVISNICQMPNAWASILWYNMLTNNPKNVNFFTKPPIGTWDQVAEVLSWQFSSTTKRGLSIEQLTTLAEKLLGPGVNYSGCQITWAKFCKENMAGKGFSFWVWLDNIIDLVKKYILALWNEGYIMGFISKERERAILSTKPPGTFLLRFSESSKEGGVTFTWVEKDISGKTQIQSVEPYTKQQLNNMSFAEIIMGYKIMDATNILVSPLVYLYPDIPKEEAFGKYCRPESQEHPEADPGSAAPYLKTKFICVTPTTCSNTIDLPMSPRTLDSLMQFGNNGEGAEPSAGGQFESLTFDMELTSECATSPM
Chain of X-box-binding protein 1 (Homo sapiens) (P17861 whole entry, looked up): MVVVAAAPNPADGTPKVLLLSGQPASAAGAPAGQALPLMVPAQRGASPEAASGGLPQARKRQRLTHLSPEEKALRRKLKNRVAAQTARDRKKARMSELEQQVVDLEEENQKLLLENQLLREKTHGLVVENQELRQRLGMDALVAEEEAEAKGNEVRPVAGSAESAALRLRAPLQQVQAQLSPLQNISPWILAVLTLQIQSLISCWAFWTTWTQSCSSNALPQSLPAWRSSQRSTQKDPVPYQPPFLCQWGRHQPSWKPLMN
Chain of Estrogen receptor (Homo sapiens) (P03372 whole entry, looked up, the tested form may be a part): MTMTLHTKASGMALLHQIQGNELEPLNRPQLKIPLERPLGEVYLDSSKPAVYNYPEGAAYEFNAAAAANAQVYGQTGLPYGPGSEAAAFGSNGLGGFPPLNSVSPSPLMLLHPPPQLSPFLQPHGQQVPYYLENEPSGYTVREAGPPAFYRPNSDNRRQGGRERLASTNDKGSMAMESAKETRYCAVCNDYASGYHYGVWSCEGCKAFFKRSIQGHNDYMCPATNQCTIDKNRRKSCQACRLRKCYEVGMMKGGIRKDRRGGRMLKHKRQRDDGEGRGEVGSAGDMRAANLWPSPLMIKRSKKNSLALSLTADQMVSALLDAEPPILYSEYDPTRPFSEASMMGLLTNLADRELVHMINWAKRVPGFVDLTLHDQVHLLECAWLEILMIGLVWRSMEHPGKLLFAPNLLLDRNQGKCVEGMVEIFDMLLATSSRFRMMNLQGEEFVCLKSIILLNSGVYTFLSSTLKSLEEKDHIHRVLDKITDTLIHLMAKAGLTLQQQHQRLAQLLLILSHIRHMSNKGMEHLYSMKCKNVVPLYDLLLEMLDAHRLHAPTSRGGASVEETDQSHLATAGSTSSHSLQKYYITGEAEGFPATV
Chain of Paired box protein Pax-6 (Homo sapiens) (P26367 whole entry, looked up): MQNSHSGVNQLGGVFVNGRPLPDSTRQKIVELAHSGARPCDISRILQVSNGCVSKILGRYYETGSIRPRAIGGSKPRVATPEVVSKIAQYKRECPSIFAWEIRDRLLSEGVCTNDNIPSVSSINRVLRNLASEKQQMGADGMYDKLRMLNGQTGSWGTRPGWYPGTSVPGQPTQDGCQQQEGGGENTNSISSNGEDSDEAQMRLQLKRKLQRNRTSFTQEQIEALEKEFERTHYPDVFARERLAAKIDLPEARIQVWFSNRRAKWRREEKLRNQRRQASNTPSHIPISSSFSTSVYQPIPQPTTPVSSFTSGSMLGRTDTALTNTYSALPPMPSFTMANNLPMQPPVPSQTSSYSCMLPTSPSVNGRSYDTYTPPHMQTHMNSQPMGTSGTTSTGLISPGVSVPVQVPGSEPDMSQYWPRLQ
Chain of Transcription factor Sp1 (Homo sapiens) (P08047 whole entry, looked up, the tested form may be a part): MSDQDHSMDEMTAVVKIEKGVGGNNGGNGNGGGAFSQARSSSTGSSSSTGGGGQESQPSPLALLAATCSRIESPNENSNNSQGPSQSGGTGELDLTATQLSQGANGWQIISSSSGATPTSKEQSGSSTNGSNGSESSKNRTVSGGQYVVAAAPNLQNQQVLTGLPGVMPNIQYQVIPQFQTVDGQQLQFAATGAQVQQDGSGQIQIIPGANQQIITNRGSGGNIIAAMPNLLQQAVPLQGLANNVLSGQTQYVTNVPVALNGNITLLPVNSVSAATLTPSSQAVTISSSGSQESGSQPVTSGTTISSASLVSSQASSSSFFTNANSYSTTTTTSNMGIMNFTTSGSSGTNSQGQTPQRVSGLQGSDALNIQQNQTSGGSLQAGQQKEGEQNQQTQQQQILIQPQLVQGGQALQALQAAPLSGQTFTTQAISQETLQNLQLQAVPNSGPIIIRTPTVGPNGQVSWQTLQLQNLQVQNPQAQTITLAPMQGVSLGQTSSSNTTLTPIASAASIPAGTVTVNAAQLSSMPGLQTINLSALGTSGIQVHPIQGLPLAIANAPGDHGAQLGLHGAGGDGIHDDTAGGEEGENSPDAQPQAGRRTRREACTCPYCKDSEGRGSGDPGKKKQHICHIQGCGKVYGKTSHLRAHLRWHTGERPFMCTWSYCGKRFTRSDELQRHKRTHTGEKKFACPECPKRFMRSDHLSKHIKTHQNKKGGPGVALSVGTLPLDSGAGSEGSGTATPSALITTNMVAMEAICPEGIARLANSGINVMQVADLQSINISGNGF

CCCC1CCOC(C)S1 (centres undefined)
inactive: [1] | [2] | [3] | [4] | [5] | [6] | [7] | [8] | [9] | [10] | [11] | [12] | [13] | [14]
